A selection: hits, their analogues and other compounds. The true share with any hit is near 0.35%.
BCR signal inh: chronic active BCR signaling inhibition; ABC-DLBCL IkBa-CBG/CBR reporter, luminescence ratio, 4 h; Potency, µM (top dose mostly 46.1 µM), usual class: inhibitors; 0.05% of 340,000 active; AID 493014; active = well fitted inhibition curve with a large enough effect in the signal ratio, with a control signal flat, not every such curve was filed as active; inconclusive = small, poorly fitted or top-dose-only effect, or effect the other way, or a change in a side signal; the % refers to the signal ratio
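Compounds up to 46 uM were incubated four hours with TMD8 cells whose green CBG68 luciferase is fused to IkappaBalpha; red CBR luminescence normalised the signal, and concentration-effect curves were fitted to fusion, red and ratio data.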
GLS inhibitor: blocks human kidney-isoform glutaminase activity; O94925; AID 624170; Potency, µM (doses to about 45.5 µM), usual class: inhibitors; 0.21% of 410,000 active; GLS enzymatic activity, qHTS titration
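Two-point fluorescence kinetic (t0, 30 min RT) for hKGA; glutamate detected via glutamate oxidase–HRP–Amplex Red. Substrate: 1 mM L-glutamine solution; buffer 45 mM KH2PO4, pH 8.2.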
B2AR arrestin: recruits beta-arrestin to the human beta2-adrenergic receptor | Potency, µM (top dose mostly 46.1 µM), hits mostly activators | beta-arrestin recruitment to beta2AR, cell-based reporter | P07550 | 0.02% of 330,000 active; also: nearly all actives have a fitted effect of over 65% in size
MBNL1-CUG inh: blocks human MBNL1 binding to CUG repeat RNA; AID 2675; Potency, µM (top dose mostly 57.5 µM), most hits filed as inhibitors; 0.036% of 280,000 active; Q9NR56; TR-FRET MBNL1-His/biotin-(CUG)12 binding, 665/545 ratio; active = well fitted inhibition curve with a large enough effect in the signal ratio, with a control signal flat, not every such curve was filed as active; inconclusive = small, poorly fitted or top-dose-only effect, or effect the other way, or a change in a side signal; inactive = no such curve, though single readings can be large or run the other way; the % refers to the signal ratio
Target sequence (Q9NR56 whole entry, looked up): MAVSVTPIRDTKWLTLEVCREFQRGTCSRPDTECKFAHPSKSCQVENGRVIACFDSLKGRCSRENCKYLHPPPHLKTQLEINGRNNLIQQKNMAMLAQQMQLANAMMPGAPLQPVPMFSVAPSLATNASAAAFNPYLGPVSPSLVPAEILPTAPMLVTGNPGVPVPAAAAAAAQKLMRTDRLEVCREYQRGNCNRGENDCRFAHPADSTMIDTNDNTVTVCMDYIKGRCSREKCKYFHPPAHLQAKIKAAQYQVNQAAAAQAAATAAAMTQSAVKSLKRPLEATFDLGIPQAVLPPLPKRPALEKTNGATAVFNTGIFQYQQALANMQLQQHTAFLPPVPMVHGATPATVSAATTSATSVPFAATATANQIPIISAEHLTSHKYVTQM
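TR-FRET between His-tagged MBNL1 and biotin-(CUG)12 RNA, detected with Tb anti-His antibody (0.055 ng/ul) and streptavidin-XL665 (5 nM), 60 min at room temperature. Compounds titrated 92 nM to 58 uM; 665/545 nm ratio normalized to buffer and complex controls.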
Anesthetic bind: binds horse apoferritin like a general anesthetic; apoferritin/1-aminoanthracene competitive binding, fluorescence; Potency, µM (top dose mostly 77.5 µM), hits mostly inhibitors; P02791; 0.074% of 350,000 active; also: nearly all actives have a fitted effect of over 20% in size
Target sequence (P02791 2-175 limits assumed): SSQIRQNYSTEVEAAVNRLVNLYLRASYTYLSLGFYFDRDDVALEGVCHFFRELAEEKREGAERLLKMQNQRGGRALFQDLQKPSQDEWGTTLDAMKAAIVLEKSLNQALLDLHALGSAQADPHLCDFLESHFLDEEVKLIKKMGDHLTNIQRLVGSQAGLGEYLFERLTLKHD
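Apoferritin-based anesthetic binding model; compound displacement of fluorescent 1-AMA measured as endpoint fluorescence after 10 minutes at room temperature, scaled to free-ligand and complex controls.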
Each line names hits and unclear results; the compound was inactive in the other large screens. Unless noted, calls follow the shape of the dose curve; as a rule, active = well fitted curve in the direction sought with a large enough effect; inconclusive = small, poorly fitted or top-dose-only effect, or another doubt; inactive = no such curve, though single readings can be large; an effect the other way counts as inactive or inconclusive.

COc1ccc(CNC(=O)C(C(C)C)N2Cc3ccccc3C2=O)cc1 (stereo unspecified)	none (no result: BCR signal inh, B2AR arrestin, MBNL1-CUG inh)
CCOC(=O)c1sc(NNC(=O)c2ccc(F)cc2)nc1C	BCR signal inh inconclusive, GLS inhibitor inconclusive
CCC(=O)Nc1ccc2nc(SCCOc3ccc(C)cc3OC)sc2c1	none (no result: BCR signal inh, B2AR arrestin, MBNL1-CUG inh)
CCn1c(SCC(=O)Nc2sc3c(c2C#N)CCC(C(C)(C)C)C3)nnc1-c1ccco1 (stereo unspecified)	Anesthetic bind 28µM
Cc1ccc(NC2=C(c3ccc(C(F)(F)F)cc3)C(=O)c3ccccc32)cc1C	none (no result: BCR signal inh, B2AR arrestin, MBNL1-CUG inh)
CC(=O)Oc1ccc(C2(c3ccc(OC(C)=O)cc3)Oc3ccccc3NC2=O)cc1	none (no result: BCR signal inh, B2AR arrestin, MBNL1-CUG inh, Anesthetic bind)
Cc1ccc2c(nc3s/c(=C\c4ccc(-c5ccccc5C(=O)O)o4)c(=O)n32)c1C	GLS inhibitor inconclusive
CC(C)(C)OC(=O)N1CCC(c2c(C(=O)NCCN3CCC(Cc4ccccc4)CC3)cnn2-c2ccc(F)cc2)CC1	none (no result: BCR signal inh, B2AR arrestin, MBNL1-CUG inh)
O=C(O)c1cn(C2CC2)c2cc(N3CCNCC3)c(F)cc2c1=O	none (no result: BCR signal inh, B2AR arrestin, MBNL1-CUG inh)
NCCn1oc(=O)[nH]c1=O	none (no result: BCR signal inh, GLS inhibitor, B2AR arrestin, MBNL1-CUG inh)
CC(=O)N[C@H]1[C@H](O[C@@H]2c3ccc(c(Cl)c3)Oc3cc4cc(c3O[C@@H]3O[C@H](CO)[C@@H](O)[C@H](O)C3C)Oc3ccc(cc3Cl)C[C@H]3NC(=O)[C@@H](N)c5ccc(O)c(c5)Oc5cc(O)cc(c5)[C@H](NC3=O)C(=O)N[C@H]4C(=O)N[C@H]3C(=O)N[C@@H]2C(=O)N[C@@H](C(=O)O)c2cc(O)cc(O[C@H]4O[C@H](CO)[C@@H](O)C(O)[C@@H]4O)c2-c2cc3ccc2O)O[C@H](CO)[C@@H](O)[C@@H]1O (stereo partly specified)	GLS inhibitor 16µM (no result: BCR signal inh, B2AR arrestin, MBNL1-CUG inh, Anesthetic bind)
NC(=O)c1c(NC(=O)CSc2nnc(-c3ccco3)n2-c2ccccc2)sc2c1CCC2	BCR signal inh inconclusive, Anesthetic bind 22µM
COc1ccccc1Cn1c(=S)[nH]c2cc(C(=O)NCC(OC)OC)ccc2c1=O	GLS inhibitor 10µM
C/C(=C(\CCO)SSCC1CCCO1)N(C=O)Cc1cnc(C)nc1N (stereo unspecified)	none (no result: BCR signal inh, B2AR arrestin, MBNL1-CUG inh, Anesthetic bind)
Cc1[nH]c2ccc(C(=O)O)cc2c1C	BCR signal inh inconclusive
CCCCCOc1ccc(Br)cc1CSC(=N)N	none
C=CCNC(=S)N/N=C/c1cn(C)c2ccccc12	BCR signal inh 17.8µM, GLS inhibitor inconclusive, B2AR arrestin inconclusive
O=C(CSc1nnc(-c2ccc(O)cc2)o1)N1CCOCC1	BCR signal inh inconclusive, GLS inhibitor 8.91µM
COc1ccccc1Cn1c(=S)[nH]c2cc(C(=O)NC(C)C)ccc2c1=O	none
CC(=O)n1c(-c2ccccc2)c(-c2ccccc2)n(C)c1=O	GLS inhibitor 31.6µM (no result: BCR signal inh, B2AR arrestin, MBNL1-CUG inh, Anesthetic bind)
C=CCOc1ccc(CNc2ccc3[nH]c(=O)[nH]c3c2)cc1	GLS inhibitor 11.2µM, MBNL1-CUG inh inconclusive
Cc1c(C)c2ccc(OCC(=O)NC(Cc3ccc(Cl)cc3)C(=O)O)cc2oc1=O (stereo unspecified)	none
Cc1ccc(NC(=O)CSc2nc(-c3ccco3)nc3cc(=O)[nH]n23)cc1C	none (no result: BCR signal inh, B2AR arrestin, MBNL1-CUG inh)
CCc1ccc(NCc2cc3cc(OC)c(OC)cc3n(CC(=O)Nc3cc(C)ccc3C)c2=O)cc1	GLS inhibitor 11µM (no result: BCR signal inh, B2AR arrestin, MBNL1-CUG inh)
Cc1ccc(NC(=O)c2ccc3c(c2)C(=O)N(CC2CCCO2)C3=O)cc1C (stereo unspecified)	BCR signal inh inconclusive, B2AR arrestin 7.1µM, MBNL1-CUG inh inconclusive, Anesthetic bind inconclusive
CCCc1c(C)[nH]c2ccc(C(=O)O)cc2c1=S	GLS inhibitor 7.08µM
Cc1cccc(C)c1N=Nc1c(C)cc(O)cc1C	BCR signal inh inconclusive, Anesthetic bind 25µM
O=C(Cc1ccc(-n2c(=O)c3ccccc3n(Cc3ccc(F)cc3)c2=O)cc1)NCC1CCCO1 (stereo unspecified)	BCR signal inh 8.2µM (no result: MBNL1-CUG inh)
COc1cc(/C=C2\SC(=O)N(CC(=O)Nc3ccc(C)cc3)C2=O)cc(Cl)c1OCC(=O)O	BCR signal inh inconclusive, GLS inhibitor 7.08µM
COc1cc(/C=C2\C(=O)ON=C2c2ccccc2)cc(Br)c1O	MBNL1-CUG inh inconclusive
Cc1ccc(C(=O)OCc2nc3ccsc3c(=O)[nH]2)o1	BCR signal inh inconclusive (no result: MBNL1-CUG inh, Anesthetic bind)
Cc1ccc2[nH]c(-c3ccccc3)cc(=O)c2c1	BCR signal inh 5.62µM
O=C1CC(c2ccc(Cl)cc2)CC(=O)C1CS(=O)(=O)c1ccccc1 (stereo unspecified)	BCR signal inh inconclusive, GLS inhibitor inconclusive, Anesthetic bind inconclusive
CCCCCCOc1ccc(C(=N)N(CCCC)CCCC)c2ccccc12	none (no result: BCR signal inh, B2AR arrestin, MBNL1-CUG inh, Anesthetic bind)
CC(C)(C)c1ccc(COC(=O)CN2C(=O)NC3(CCCC3)C2=O)cc1	none (no result: MBNL1-CUG inh, Anesthetic bind)
CCOC(=O)c1ccc(NC(=S)NNC(C)(C)C)cc1	BCR signal inh inconclusive, B2AR arrestin 22µM
CCCc1cc(SCC(=O)Nc2c(C)n(C)n(-c3ccccc3)c2=O)n2c(nc3ccccc32)c1C#N	BCR signal inh inconclusive, B2AR arrestin 3.5µM
COc1ccc(C2CC(=O)C(CS(=O)(=O)c3ccccc3)C(=O)C2)cc1 (stereo unspecified)	MBNL1-CUG inh inconclusive, Anesthetic bind 32µM
Cc1c2oc3c(C)ccc(C(=O)NC4C(=O)NC(C(C)C)C(=O)N5CCCC5C(=O)N(C)CC(=O)N(C)C(C(C)C)C(=O)OC4C)c3nc-2c(C(=O)NC2C(=O)NC(C(C)C)C(=O)N3CCCC3C(=O)N(C)CC(=O)N(C)C(C(C)C)C(=O)OC2C)c(N)c1=O (stereo unspecified)	none (no result: BCR signal inh, GLS inhibitor, B2AR arrestin, MBNL1-CUG inh)
